EPAC1 ag: EPAC1 (human) agonism; 360,000 compounds, 0.073% hits; EPAC1 agonist qHTS, biochemical assay; response scale: 100% = response to 6.5 mM cAMP; AID 720707; Potency, µM (top dose mostly 154 µM), actives largely listed as activators; O95398; note: nearly all actives have a fitted effect of over 60% in size
Target sequence (O95398 whole entry, looked up): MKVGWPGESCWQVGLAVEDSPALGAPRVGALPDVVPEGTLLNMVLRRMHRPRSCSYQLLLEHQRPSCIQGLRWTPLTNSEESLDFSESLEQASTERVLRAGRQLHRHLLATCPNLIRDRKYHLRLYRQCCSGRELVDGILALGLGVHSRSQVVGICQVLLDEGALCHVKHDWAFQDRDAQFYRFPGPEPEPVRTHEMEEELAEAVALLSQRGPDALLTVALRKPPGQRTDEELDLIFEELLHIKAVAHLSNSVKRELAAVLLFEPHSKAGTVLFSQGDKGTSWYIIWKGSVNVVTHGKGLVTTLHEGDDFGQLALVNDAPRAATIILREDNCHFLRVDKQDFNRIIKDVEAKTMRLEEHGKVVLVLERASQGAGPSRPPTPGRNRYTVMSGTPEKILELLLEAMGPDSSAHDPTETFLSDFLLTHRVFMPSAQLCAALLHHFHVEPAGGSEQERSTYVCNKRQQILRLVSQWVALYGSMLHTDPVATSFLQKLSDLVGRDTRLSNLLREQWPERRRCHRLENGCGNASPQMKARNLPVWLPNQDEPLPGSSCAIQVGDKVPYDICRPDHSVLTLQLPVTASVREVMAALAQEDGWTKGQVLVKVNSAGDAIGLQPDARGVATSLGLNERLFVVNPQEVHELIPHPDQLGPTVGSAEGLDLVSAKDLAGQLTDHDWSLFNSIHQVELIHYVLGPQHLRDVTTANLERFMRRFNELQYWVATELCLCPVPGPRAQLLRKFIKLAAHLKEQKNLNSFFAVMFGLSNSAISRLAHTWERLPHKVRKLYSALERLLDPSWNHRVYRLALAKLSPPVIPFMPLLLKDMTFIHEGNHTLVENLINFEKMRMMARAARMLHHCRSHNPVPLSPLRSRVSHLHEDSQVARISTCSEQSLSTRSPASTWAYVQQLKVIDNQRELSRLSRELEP
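Fluorescent GDP-exchange assay: 100 nM EPAC1 with 250 nM Rap1B preloaded with BODIPY-GDP and 50 uM GDP; compounds tested as concentration series, 5 min at room temperature, then read every 5 min for 30 min (ex 480/em 540 nm); normalized to 6.5 mM cAMP.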
EPAC1 antagonist: antagonists of human EPAC1; AID 720709; O95398; 360,000 compounds, 0.14% hits; Potency, µM (series often up to 115 µM), hits mostly inhibitors; EPAC1 GEF assay, Rap1b-BODIPY-GDP exchange fluorescence; note: nearly all actives have a fitted effect of over 50% in size
KCNH2 WT inh: blocks the wildtype human KCNH2 potassium channel | U2OS, BacMam KCNH2, thallium flux FluxOr; hits give low values | activity change, % at 1.84 µM | 340,000 compounds, 0.37% hits;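 active = maximum activity change below -70%; inconclusive = maximum activity change between -70% and -50%; inactive = maximum activity change above -50%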
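U2OS cells were transduced with wild-type KCNH2 virus (2.03 x 10^8 / mL) for 4 h at room temperature, then cultured overnight at 37 C. Thallium flux was read with FluxOr dye. Rate constants were normalized to DMSO controls.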
KCNH2 3.1 block: KCNH2 3.1 (human) potassium channel inhibition; AID 720553; 340,000 compounds, 0.95% hits; U2OS KCNH2 3.1, thallium flux FluxOr; hits give low values; activity change, % (tested at about 1.8 µM);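 active = maximum activity change below -70%; inconclusive = maximum activity change from -70% to -50%; inactive = maximum activity change above -50%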;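 note: thallium influx rate constant from kinetic fluorescence after stimulation buffer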
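Measured as rate of thallium-driven FluxOr signal in transduced U2OS cells carrying the 3.1 channel, read kinetically for 2 min upon stimulation; values are rate constants scaled to DMSO control wells.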
EPAC2 agonist: agonists of human EPAC2 (RAPGEF4); EPAC2 activation, biochemical qHTS; response scale: 100% = 6.5 mM cAMP response; Q8WZA2; Potency, µM (titrated, usually from 154 µM), usual class: activators; 360,000 compounds, 0.079% hits; note: nearly all actives have a fitted effect of over 50% in size
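Setup: EPAC2 100 nM, labeled Rap1B complex 250 nM, free GDP 50 uM. Compound titrations pinned in, brief spin, 5 min room temperature incubation. Kinetic fluorescence read over 30 min, normalized to 6.5 mM cAMP.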
EPAC2 antag: antagonists of human EPAC2; Q8WZA2; EPAC2 GEF exchange of Rap1B-BODIPY-GDP, fluorescence; Potency, µM (series often up to 114 µM), most hits filed as inhibitors; 360,000 compounds, 0.18% hits; AID 720708; note: nearly all actives have a fitted effect of over 45% in size
Numbers stand for hits; i = inactive; ? = inconclusive; nt = no result given. A selection: hits, their analogues and other compounds. The true share with any hit is near 1.4%. Unless noted, calls come from the whole dose curve; as a rule, active = well fitted curve in the direction sought with a large enough effect; inconclusive = small, poorly fitted or top-dose-only effect, or another doubt; inactive = no such curve, though single readings can be large; an effect the other way counts as inactive or inconclusive.

SMILES	EPAC1 ag	EPAC1 antagonist	KCNH2 WT inh	KCNH2 3.1 block	EPAC2 agonist	EPAC2 antag
CC(N=Cc1cc([N+](=O)[O-])ccc1O)c1ccccc1 (stereo not given)	i	i	-170	i	i	i
CCOc1ccc(S(=O)(=O)N2CCC(C(=O)OC(C)C(=O)NC3CCCCC3C)CC2)cc1 (stereo not given)	i	i	-203	-144	i	i
Cc1csc(SCC(=O)Nc2ccc(C)c(F)c2)n1	i	i	i	i	i	i
CN1CCN(c2nc(-c3ccco3)cc(C(F)(F)F)n2)CC1	i	i	i	i	i	i
CCOc1cc(/C=N/NC(=O)c2ccc(-c3csc(Nc4ccc(C)cc4)n3)cc2)ccc1OCC(=O)O	?	40µM	i	i	i	i
Clc1ccc(C2Nc3cccc4cccc(c34)N2)cc1	i	i	i	i	i	?
Cc1nc(N2CCN(c3ccccn3)CC2)c2c(C)c(C(=O)Nc3ccc(F)cc3Cl)sc2n1	i	i	i	-88	i	i
Cc1ccc(C(C#N)=Cc2ccc3c(c2)OCO3)cc1	i	i	i	i	i	i
CSc1ccc(CN2CCC(C(=O)NCc3ccc(C)cc3)CC2)cc1	i	i	nt	-93	i	i
N#Cc1sc2nc(C3CC3)cc(-c3ccc(Cl)cc3)c2c1N	i	?	i	-72	i	i
O=C(CSc1nnc(NC2CC2)s1)NN1C(=O)NC2(CCCCC2)C1=O	i	i	i	i	i	i
CCNS(=O)(=O)c1ccc(CCC(=O)NCCC2=CCCCC2)cc1	i	i	-243	i	i	i
N#Cc1ccc(N2C(=O)[C@@H]3C(C(=O)c4cnccn4)=NN[C@@H]3C2=O)cc1	i	i	i	i	i	i
CCCCc1ncc(CN2CCC(n3nccc3NC(=O)c3ccccc3OC)CC2)[nH]1	i	i	i	-79	i	i
COc1ccccc1C1CCN(Cc2ccccc2)CC1	i	i	i	i	i	i
Cn1nnc(NC(=O)c2ccc(Br)o2)n1	i	i	i	-76.5	i	i
COc1ccc(C(=O)C2CCN(C(=O)c3ccc(F)cc3)CC2)cc1	i	i	i	i	i	i
O=C(c1cc2ccccc2oc1=O)N(Cc1ccc(F)cc1)C1CCS(=O)(=O)C1 (stereo not given)	i	i	i	i	i	i
COC(=O)C1(Cc2ccccc2)NC(c2ccc(F)cc2)C2C(=O)N(C)C(=O)C21 (stereo not given)	i	i	i	i	7.9µM	i
O=C(c1ccc([N+](=O)[O-])cc1)N1CCN(Cc2ccccc2)CC1	i	i	i	i	i	i
CCCCNC(=S)N(Cc1c(C)noc1C)c1ccccc1	i	i	i	-117	i	i
N#C/C(=C\c1ccc(C(=O)O)cc1)c1nc2sc3c(c2c(=O)[nH]1)CCCC3	32µM	i	i	i	56µM	i
CC1(C)CC(NCCN2CCN(C3=CC(=C(C#N)C#N)CC(C)(C)C3)CC2)=CC(=C(C#N)C#N)C1	i	i	i	i	i	i
Cc1ccc(C(=O)c2c3ccc(C(F)(F)F)cc3[n+]([O-])n2CCC(N)=O)cc1	i	i	i	i	i	i
COCCNc1nc(SCC(=O)N2CCN(c3ccccc3OC)CC2)nc2ccccc12	i	i	i	-120	i	i
SMILES	EPAC1 ag	EPAC1 antagonist	KCNH2 WT inh	KCNH2 3.1 block	EPAC2 agonist	EPAC2 antag
Cc1ccc(-n2c(C)nnc2SCC(=O)NC2CCCC2)cc1	i	i	i	i	i	i
CC(=O)c1cccc(CN2CCC(C(=O)Nc3ccc(-c4cccc(C)c4)cc3)CC2)c1	i	i	i	-101	i	i
Oc1ccc(Cl)c(CN2CCN(c3ncc(Cc4ccccc4)cn3)CC2)c1	i	i	nt	nt	i	i
CCCCCCN1C2=NCCCN2c2ccccc21	i	i	i	-80	i	i
Cc1c(C(=O)NCCC#N)sc(=O)n1Cc1ccc(C(=O)N(C)C)cc1	i	i	nt	nt	i	i
COc1ccc(N=Nc2nc3cc(Br)c(Br)cc3n2C)c(OC)c1	112µM	i	i	i	i	i
O=c1[nH]nnc2c1ncn2C1OC(CO)C(O)C1O (stereo not given)	i	i	nt	nt	i	i
COc1ccc(CN2CCC(CO)(Cc3cccc(C(F)(F)F)c3)CC2)cc1Cn1cccn1	i	i	i	-84	i	i
O=C(/C=C/c1ccncc1)c1ccc2c(c1)OCCO2	i	i	i	i	i	i
Cc1cc2nc(C(C)(C)C)c(Cc3ccccc3)n2c(C)c1Br	i	i	nt	nt	i	i
Nc1ncc(Br)cc1S(=O)(=O)Nc1cc(C(F)(F)F)cc(C(F)(F)F)c1	i	?	i	i	i	16µM
CC(C)(C)NC(=O)C(c1cccc2ccccc12)n1c(=O)c(-c2cc3ccccc3[nH]2)nc2ccccc21 (stereo not given)	i	i	nt	nt	i	i
Cc1cc(NC(=O)c2ccc(-c3ccccc3[N+](=O)[O-])o2)no1	i	?	i	i	i	i
COc1ccc(NC(=O)CSc2nc3sc4c(c3c(=O)n2-c2ccc(OC)cc2)CCN(C)C4)cc1	i	i	i	i	?	71µM
CCCCOc1ccc(C(=O)N/C(=C\c2cccc([N+](=O)[O-])c2)C(=O)OCc2ccco2)cc1	i	i	i	-75	i	i
Cc1ccc(CSCC(=O)N(C)CC(=O)Nc2c(Cl)cccc2Cl)cc1	i	i	i	i	i	i
CC(C)Sc1nc2c(c(=O)[nH]c(=O)n2C)n1Cc1ccc(Cl)cc1	i	i	i	i	i	i
Cc1ccc(Nc2nc(N)nc(CN3CCN(Cc4ccc5c(c4)OCO5)CC3)n2)cc1Cl	i	i	-90	-92	i	i
Cc1ccc(NC(=O)N2CCC(C(=O)c3ccc(F)cc3)CC2)cc1	i	i	i	i	i	i
CCC(C(=O)Nc1c(C)cccc1C)n1c(-c2ccc(=O)[nH]c2)nc2ccccc21 (stereo not given)	i	i	nt	nt	i	i
O=C(c1cc2ccccc2oc1=O)N1CCN(c2ccc(N3CCOCC3)nn2)CC1	i	i	i	-88	i	i
COc1ccc(C(=O)NC2CC2)cc1OC1CCN(Cc2cc(C)c(C)cc2C)CC1	i	i	?	-75	i	i
COc1ccc(NC(=O)c2ccc(-c3ccc(-c4noc(C)n4)cc3C)cc2)cc1N1CCN(C)CC1	i	i	i	-87	i	?
CCCCCCCCCCCCCCCCCCNc1ccn(C2OC(COP(=O)(O)OCC3OC(n4cc(F)c(=O)[nH]c4=O)CC3O)C(O)C2O)c(=O)n1 (stereo not given)	i	22µM	i	i	i	i
CCn1nc(C)c(CN2CCC(n3nccc3NC(=O)c3ccccc3OC)CC2)c1C	i	i	i	i	i	i
